Experimental data reported in publication PMC9911399, “Two distinct binding modes provide the RNA-binding protein RbFox with extraordinary sequence specificity”.
Numbering of substitutions follows the chain as printed; changes in the protein carry UniProt numbers. In all, about 16,000 sequences were measured (“ka relative to ugcaugu”: median about 0.0091, highest 2% from about 0.032 on). The list comes from a sample in which the highest values are over-represented; it also holds similar and randomly drawn sequences.

B1: GACCAGC (DNA:RNA)
RNA: GGGAGACCGGAAUUCAGAUUGUCCGACCAGCUUAAAUCCCGUCGUAGCCACCA
DNA 1: CAATCTGAATTCCGGTCTCCC
DNA 2: TGGTGGCTACGACGGGATT
B2: GGGGUCA (DNA:RNA)
RNA: B1 RNA with A26G, C27G, C28G, A29U, G30C, C31A
DNA 1: CAATCTGAATTCCGGTCTCCC
DNA 2: TGGTGGCTACGACGGGATT
B3: AGGUCAC (DNA:RNA)
RNA: B1 RNA with G25A, A26G, C27G, C28U, A29C, G30A
DNA 1: CAATCTGAATTCCGGTCTCCC
DNA 2: TGGTGGCTACGACGGGATT
B4: CCUAGCG (DNA:RNA)
RNA: GGGAGACCGGAAUUCAGAUUGUCCCCUAGCGUUAAAUCCCGUCGUAGCCACCA
DNA 1: CAATCTGAATTCCGGTCTCCC
DNA 2: TGGTGGCTACGACGGGATT
B5: GAAUCAG (DNA:RNA)
RNA: B1 RNA with C27A, C28U, A29C, G30A, C31G
DNA 1: CAATCTGAATTCCGGTCTCCC
DNA 2: TGGTGGCTACGACGGGATT
B6: UUGAAGG (DNA:RNA)
RNA: B4 RNA with C25U, C26U, U27G, G29A, C30G
DNA 1: CAATCTGAATTCCGGTCTCCC
DNA 2: TGGTGGCTACGACGGGATT
B7: CUUACUA (DNA:RNA)
RNA: B4 RNA with C26U, G29C, C30U, G31A
DNA 1: CAATCTGAATTCCGGTCTCCC
DNA 2: TGGTGGCTACGACGGGATT
B8: UCUCGCU (DNA:RNA)
RNA: B4 RNA with C25U, A28C, G31U
DNA 1: CAATCTGAATTCCGGTCTCCC
DNA 2: TGGTGGCTACGACGGGATT
B9: GGAGAUU (DNA:RNA)
RNA: B1 RNA with A26G, C27A, C28G, G30U, C31U
DNA 1: CAATCTGAATTCCGGTCTCCC
DNA 2: TGGTGGCTACGACGGGATT
B10: GGGAAUU (DNA:RNA)
RNA: B1 RNA with A26G, C27G, C28A, G30U, C31U
DNA 1: CAATCTGAATTCCGGTCTCCC
DNA 2: TGGTGGCTACGACGGGATT
B11: GCGGCGG (DNA:RNA)
RNA: B4 RNA with C25G, U27G, A28G, G29C, C30G
DNA 1: CAATCTGAATTCCGGTCTCCC
DNA 2: TGGTGGCTACGACGGGATT
B12: GGGAGAU (DNA:RNA)
RNA: B4 RNA with C25G, C26G, U27G, C30A, G31U
DNA 1: CAATCTGAATTCCGGTCTCCC
DNA 2: TGGTGGCTACGACGGGATT
B13: CGGGGAU (DNA:RNA)
RNA: B4 RNA with C26G, U27G, A28G, C30A, G31U
DNA 1: CAATCTGAATTCCGGTCTCCC
DNA 2: TGGTGGCTACGACGGGATT
B14: GGGGAUU (DNA:RNA)
RNA: B1 RNA with A26G, C27G, C28G, G30U, C31U
DNA 1: CAATCTGAATTCCGGTCTCCC
DNA 2: TGGTGGCTACGACGGGATT
B15: GCGGUUC (DNA:RNA)
RNA: B1 RNA with A26C, C27G, C28G, A29U, G30U
DNA 1: CAATCTGAATTCCGGTCTCCC
DNA 2: TGGTGGCTACGACGGGATT
B16: GGGGGAU (DNA:RNA)
RNA: B4 RNA with C25G, C26G, U27G, A28G, C30A, G31U
DNA 1: CAATCTGAATTCCGGTCTCCC
DNA 2: TGGTGGCTACGACGGGATT
B17: GCGGGAU (DNA:RNA)
RNA: B4 RNA with C25G, U27G, A28G, C30A, G31U
DNA 1: CAATCTGAATTCCGGTCTCCC
DNA 2: TGGTGGCTACGACGGGATT

The binders below were run against T1, RBFOX1 RRM (Homo sapiens, UniProt Q9NWB1 109-208) (assay: EMSA; HiTS-Eq, 1 nM pool, 10 min; buffer printed only for the single-RNA assays: 10 mM Tris pH 7.5, 150 mM NaCl, 3.4 mM EDTA, 0.001% NP-40, 30 C). Settings: tags: His6 N-terminal (pET28a); label: 5' 32P.
T1 sequence: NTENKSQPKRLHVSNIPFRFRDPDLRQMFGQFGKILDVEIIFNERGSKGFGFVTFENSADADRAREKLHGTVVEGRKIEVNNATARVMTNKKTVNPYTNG
How it was run: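 A pool of RNA with 7 randomized nucleotides, 5′-radiolabelled and with DNA-annealed flanks, was equilibrated at 1 nM for 10 min in 50 µL with purified RbFox RRM, wild type or mutant, across increasing protein concentrations. Free RNA was separated by 8% native PAGE, excised, reverse-transcribed, barcoded by PCR and sequenced. Relative association constants were obtained from read-count changes of each RNA species versus the control reaction and normalised to the cognate motif.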
B1 was tested, and the binding signal was 0.00826 KA relative to UGCAUGU.
With B2 the binding signal was 0.0251 KA relative to UGCAUGU.
For B3, the binding signal was 0.0109 KA relative to UGCAUGU.
With B4 the binding signal was 0.00608 KA relative to UGCAUGU.
For B5, the binding signal was 0.00941 KA relative to UGCAUGU.
B6 was tested, and the binding signal was 0.0111 KA relative to UGCAUGU.
B7 was tested, and the binding signal was 0.00319 KA relative to UGCAUGU.
In the case of B8, the binding signal is reported as 0.0104 KA relative to UGCAUGU.
B9 was tested, and the binding signal was 0.0219 KA relative to UGCAUGU.
For B10, the binding signal was 0.0335 KA relative to UGCAUGU.
For B11, the binding signal was 0.0288 KA relative to UGCAUGU.
B12 was tested, and the binding signal was 0.0316 KA relative to UGCAUGU.
In the case of B13, the binding signal is reported as 0.0184 KA relative to UGCAUGU.
B14 was tested, and the binding signal was 0.038 KA relative to UGCAUGU.
With B15 the binding signal was 0.0202 KA relative to UGCAUGU.
In the case of B16, the binding signal is reported as 0.0252 KA relative to UGCAUGU.
In the case of B17, the binding signal is reported as 0.0486 KA relative to UGCAUGU.
